Assay outcomes from PubChem.
HT1080 IDH1KD tx: HT-1080 IDH1 knockdown cell toxicity (counter line); HT-1080 IDH1 knockdown viability, ATP luminescence, 48 h; Potency, µM (doses to about 46.1 µM), actives largely listed as cytotoxic; actives 2% (n = 360,000)
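% activity derives from luminescence (CellTiter-Glo), normalised to DMSO and no-cell wells. HT-1080-IDH1KD cells, 750/well, had 48 h compound exposure at 37 °C.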
HT1080NT lethal: kills 2HG-producing HT-1080-NT fibrosarcoma cells | HT-1080-NT fibrosarcoma viability, CellTiter-Glo ATP luminescence, 48 h | Potency, µM (titrated, usually from 46.1 µM), hits mostly cytotoxic | actives 1.6% (n = 360,000);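 further: NT is the 2HG producing partner of a matched IDH1 knockdown line; nearly all actives have a fitted effect of over 55% in size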
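Toxicity toward the 2HG-producing NT line was scored as %Activity, normalised to DMSO and no-cell wells, from CellTiter-Glo luminescence after 48 hours' treatment.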
12-LOX inh: inhibitors of human 12S-lipoxygenase ALOX12 | purified 12hLO, xylenol orange hydroperoxide absorbance | Potency, µM (highest dose often 108 µM), actives largely listed as inhibitors | actives 1.1% (n = 580,000) | P18054
Target sequence (P18054 whole entry, looked up): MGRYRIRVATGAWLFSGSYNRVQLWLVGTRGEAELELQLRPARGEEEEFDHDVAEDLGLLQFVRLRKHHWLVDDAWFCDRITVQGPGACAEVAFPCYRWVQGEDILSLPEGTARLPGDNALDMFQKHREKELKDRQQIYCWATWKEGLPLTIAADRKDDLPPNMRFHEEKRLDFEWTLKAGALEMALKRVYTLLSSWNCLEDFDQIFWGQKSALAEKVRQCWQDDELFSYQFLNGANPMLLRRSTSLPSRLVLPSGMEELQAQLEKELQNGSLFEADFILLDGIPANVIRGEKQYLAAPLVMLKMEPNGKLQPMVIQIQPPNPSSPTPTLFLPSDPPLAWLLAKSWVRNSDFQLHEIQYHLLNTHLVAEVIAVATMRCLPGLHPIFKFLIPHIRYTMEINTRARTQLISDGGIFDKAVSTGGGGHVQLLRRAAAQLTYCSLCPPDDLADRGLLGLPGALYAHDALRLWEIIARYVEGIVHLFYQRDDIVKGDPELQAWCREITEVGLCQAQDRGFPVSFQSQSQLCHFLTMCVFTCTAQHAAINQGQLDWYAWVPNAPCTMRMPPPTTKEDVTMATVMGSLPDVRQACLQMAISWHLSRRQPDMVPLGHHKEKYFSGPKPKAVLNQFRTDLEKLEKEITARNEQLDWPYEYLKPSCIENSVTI
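Purified human 12hLO at 150 nM in 25 mM Hepes, 0.01% Triton X-100, pH 7.0, preincubated 15 min at room temperature with compound. Reaction started with 40 uM arachidonic acid, 30 min at room temperature. Hydroperoxide measured by Fe-xylenol orange, 573/405 nm absorbance ratio.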
IL1B secr inh: blocks inflammasome-driven IL-1 beta release | THP-1 LPS/ATP IL-1B secretion, AlphaLISA, 16 h; active compounds read low | activity change, % at 57.5 µM | actives 4.7% (n = 360,000); in the data active means activity change below about -50%; inconclusive means mostly about -30% to -49%
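Secreted IL-1B measured by AlphaLISA bead assay after 16 h compound exposure of THP-1 cells; compounds (final up to 57.5 uM) added 1 h before LPS (250 ng/mL) and ATP (1.25 mM) stimulation; lower signal means less secretion.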
DT40 TDP1 no CPT: qHTS for Inhibitors of human tyrosyl-DNA phosphodiesterase 1 (TDP1): qHTS in cells in absence of CPT; DT40 Tdp1-/- hTDP1 cells, no CPT, ATP luminescence, 48 h; Potency, µM (highest dose often 46.2 µM), most hits filed as inhibitors; actives 15% (n = 420,000); further: nearly all actives have a fitted effect of over 55% in size
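Chicken DT40 Tdp1-/- cells complemented with human TDP1, screened without camptothecin (DMSO vehicle only), 400 cells/well. Compounds pin-transferred, cells incubated at 37 °C for at least 48 hr. Growth read as ATP-dependent luminescence (CellTiter-Glo, 30 min at RT).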
DT40 TDP1 CPT: growth inhibition of DT40 Tdp1-/-;hTDP1 cells with camptothecin (screen for TDP1 inhibitors); AID 686979; chicken DT40 Tdp1-/-;hTDP1 cells + 20 nM CPT, ATP luminescence, 48 h; actives 12% (n = 420,000); Potency, µM (titrated, usually from 46.2 µM), hits mostly inhibitors; further: nearly all actives have a fitted effect of over 55% in size
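Chicken DT40 Tdp1-/- cells complemented with human TDP1, 400 cells/well, exposed to compounds plus 20 nM camptothecin for at least 48 h at 37 C; viability read as ATP content by CellTiter-Glo luminescence.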
Numbers stand for hits; – = inactive; ? = inconclusive; · = no result given; [ ] = another dose, or the depositor's remark. Many of the other results were omitted from the sample, so hits are more common in it than they were. Unless noted, the call rests on the fitted dose curve; in most records, active means well fitted curve in the direction sought with a large enough effect; inconclusive means small, poorly fitted or top-dose-only effect, or another doubt; inactive means no such curve, though single readings can be large; an effect the other way counts as inactive or inconclusive.

SMILES	HT1080 IDH1KD tx	HT1080NT lethal	12-LOX inh	IL1B secr inh	DT40 TDP1 no CPT	DT40 TDP1 CPT
O=S1(=O)CCOC[C@H](Cc2ccccc2)N1Cc1cccc(Cl)c1	–	–	–	–	–	?
Cc1ccccc1C(=O)N1CCCC(CCC(=O)N2CCN(c3ccccn3)CC2)C1 (stereo not drawn)	–	–	–	–	?	–
O=C(NCCc1nc2ccccc2n1CCOc1ccccc1)C1CCCCC1	·	·	·	·	–	?
COc1cc2c(cc1OC)C(c1ccc(-c3ccccc3Cl)o1)=NCC2	13µM	?	40µM	-92	2.3µM	6.5µM
Cc1ccc(C)c(S(=O)(=O)N2CCc3ccccc32)c1	·	·	–	·	·	·
CNC(=O)c1cc[nH]c1C1CCCN(C(=O)CCc2nc3ccccc3[nH]2)C1 (stereo not drawn)	·	·	–	·	·	·
O=C(NC1CCCCCC1)C1CCN(S(=O)(=O)c2ccccc2)CC1	–	–	–	–	–	–
CCOc1ccccc1NC(=O)CN1CCC(NC(=O)c2ccccc2C)CC1	–	–	–	–	23µM	23µM
CCO/C(C)=N/n1c2nc3ccccc3nc2c2c(=O)n(Cc3ccccc3Cl)c(C)nc21	–	–	–	?	26µM	?
COc1ccc(OCC(=O)Oc2ccc3c(C)cc(=O)oc3c2)cc1	·	·	–	·	·	·
Cc1ccc(SC[C@H](C)CN2CCC(NC(=O)OCc3ccccc3)CCC2=O)cc1 (stereo partly drawn)	?	?	–	–	?	?
Cc1cc(=O)oc2cc(OCc3ccc(S(=O)(=O)N4CCOCC4)cc3)ccc12	–	–	–	–	29µM	?
C[C@@H]1CNC(=O)c2c(C(=O)NCc3ccc(CNC(=O)OC(C)(C)C)cc3)ncn21	–	–	–	–	21µM	?
CCOc1ccccc1NC(=O)c1c(NC(=O)CCC(=O)O)sc2c1CCCCC2	–	–	?	–	–	–
Cc1cc2c(cc1C)N(C(=O)CCl)CCN2C(=O)CCl	?	?	8.91µM	-99.6	0.581µM	0.461µM
COCCNC(=S)Nc1ccc2nc(N3CCOCC3)cc(C)c2c1	–	–	?	–	–	–
Cc1ccccc1-n1c(=O)/c(=C\c2ccco2)s/c1=C(/C#N)C(=O)Nc1ccccc1	–	–	35µM	–	–	–
O=C(Nc1nc2c(s1)CCCC2)c1ccc(Br)o1	–	–	–	–	14.6µM	?
CCOC(=O)C1(C(=O)OCC)NC(=O)CC1CC (stereo not drawn)	–	–	–	–	–	–
CCC1=NN(C(=O)CSCc2ccccc2Cl)C(O)(C(F)(F)F)C1 (stereo not drawn)	·	·	–	·	·	·
Cc1ccc(NC=C(S(=O)(=O)c2ccccc2)S(=O)(=O)c2ccccc2)c(C)c1	–	–	–	–	20.6µM	?
CC(C)(C)c1ccc(OCCC(=O)OCC(=O)Nc2cccnc2Cl)cc1	–	–	–	–	16µM	?
CN1CCN(NC(=O)CN2C(=O)/C(=C/c3ccccc3Cl)SC2=S)CC1	–	–	?	–	?	?
Cc1cc(C)cc(N=c2c([N+](=O)[O-])nn(-c3ccc(Cl)cc3)n2O)c1	–	–	–	–	14.6µM	9.2µM
COc1ccc(C(=O)N2CCCC2(C)C(=O)O)cc1C(F)(F)F (stereo not drawn)	–	–	–	–	–	–
SMILES	HT1080 IDH1KD tx	HT1080NT lethal	12-LOX inh	IL1B secr inh	DT40 TDP1 no CPT	DT40 TDP1 CPT
CN(C)CC(=O)N1CCC2(CC1)NCCc1c2[nH]c2ccccc12	·	·	–	·	·	·
N#CCCn1c(-c2ccccc2)cc2ccccc21	·	·	–	·	·	·
CC(Oc1cccc(Br)c1)C(=O)NNC(=O)c1ccc2c(c1)NC(=O)CCS2 (stereo not drawn)	·	·	45µM	·	·	·
O=C(Nc1ccc(CN2CCCCC2)cc1)c1sc2ccccc2c1Cl	?	?	–	-57.2	16.4µM	13µM
Cc1ccc(NC(=O)CN2CCCN(S(=O)(=O)c3ccc(Br)s3)CC2)cc1	–	–	–	–	18µM	18µM
CCCc1cc(C(=O)N2CCCC(N3CCN(c4ccccc4C)CC3)C2)n(C)n1 (stereo not drawn)	–	–	–	–	?	16µM
COC(CNc1ncnc2sc(-c3ccccc3)cc12)OC	–	–	–	?	?	?
COc1cccc(F)c1-c1nc2ccccc2n1C(C(=O)Nc1c(C)cccc1C)c1ccccc1 (stereo not drawn)	·	·	–	·	·	·
O=C(c1ccc(Br)o1)N1CCN(c2ccc3nnc(-c4ccc(F)cc4)n3n2)CC1	–	–	–	–	18µM	?
COc1cc(OC)c2c(-c3ccccc3)cc(=O)oc2c1C(CC(=O)N1CCOCC1)c1ccc(N(C)C)cc1 (stereo not drawn)	–	–	–	–	?	?
CCC(=O)Nc1sc2c(c1C(=O)Nc1ccc(Br)cc1)CCCCC2	·	·	–	·	20.6µM	?
Cc1ccc2c(c1)C(CCN)C(=O)N2Cc1ccccc1 (stereo not drawn)	–	–	?	–	21µM	?
Cc1ccc(NC(=O)N(C)C(c2ccc(Cl)cc2)c2nccn2C)cc1 (stereo not drawn)	·	·	–	·	·	·
CC(O)Cc1nsc(NC(=O)c2ccc(Br)o2)n1 (stereo not drawn)	–	–	–	–	2.31µM	4.11µM
CCCCCCN1CCN(C2CN(Cc3cn(Cc4cc(C)cc(C)c4)nn3)S(=O)(=O)C2)CC1 (stereo not drawn)	?	?	–	?	16µM	?
CCn1nccc1C(=O)N1CCCC(COc2ccccc2C(=O)NC(C)C)C1 (stereo not drawn)	·	·	–	·	·	·
O=C(CN(c1ccc(F)cc1)S(=O)(=O)c1ccccc1)NCc1ccco1	–	–	–	–	?	–
CCn1c(CNC(=O)COc2ccc(C(C)C)cc2)nnc1SCC(=O)Nc1cc(F)ccc1C	?	?	22.4µM	–	?	?
O=[N+]([O-])c1ccc(NN=Cc2cccc3ccccc23)nc1	–	–	?	–	?	?
CCCn1c(C)cnc1C1CCN(S(=O)(=O)c2cc(OC)ccc2OC)C1 (stereo not drawn)	·	·	–	·	·	·
CCCCOc1ccc(CN=C(N)N)cc1Cl	?	?	–	-74.0	1.46µM	2.31µM
CN1CCCCCCN(C(=O)c2ccco2)[C@H]2CCC[C@H]2C1=O	·	·	–	·	·	·
O=C(COc1cccc(Cl)c1)Nc1cc(S(=O)(=O)N2CCOCC2)ccc1N1CCOCC1	–	–	–	?	18.4µM	?
Cc1cc(S(=O)(=O)NC2CCCCC2)ccc1OCC(=O)N1CCOCC1	–	–	–	–	–	–
O=C(Cc1ccccc1)NCCSCc1ccccc1	–	–	–	–	–	–
